From PubChem BioAssay (Tox21)
Records with an inconclusive call do not appear. Entries that show only a call come without a potency. The source holds several records for some structures; these can differ, active in one and inactive in another. Activity calls are given as the source filed them. Unless noted, calls come from the whole dose curve; as a rule, active = well fitted curve in the direction sought with a large enough effect in the repeat runs; inconclusive = weak or mixed curves; inactive = no such curve, though single readings can be large; an effect the other way counts as inactive or inconclusive.

Tests used:
[1] = qHTS assay to identify small molecule antagonists of the thyroid receptor (TR) signaling pathway - cell viability counter screen (AID 743064); note: nearly all actives have a fitted effect of over 50% in size
How it was run: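 In-well cytotoxicity read by CellTiter-Fluor (30 min, 37 C) following 23.5 h exposure of GH3 cells bearing a TRE-luciferase sensor. Compounds were added alongside 1 nM (final) T3 to drive TR transactivation.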

[2] = qHTS assay to identify small molecule antagonists of the thyroid receptor (TR) signaling pathway (AID 743065); note: series mostly up to about 70 µM; nearly all actives have a fitted effect of over 55% in size
How it was run: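 Antagonism measured as loss of luciferase signal in GH3 cells stably carrying a TRE-luciferase reporter, co-treated with compound and T3 (1 nM final) for 23.5 h at 37 C. Viability was read in the same well by CellTiter-Fluor.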

[3] = system: thyroid hormone receptor (rat, GH3 cells); assay: qHTS assay to identify small molecule agonists of the thyroid receptor (TR) signaling pathway (AID 743066; calls by dose curve)
[4] = molecular target: Estrogen receptor (Homo sapiens) (UniProt P03372); assay: qHTS assay to identify small molecule antagonists of the estrogen receptor alpha (ER-alpha) signaling pathway (AID 743069; active = well fitted curve in the direction sought with a large enough effect in the signal ratio in the repeat runs, not every such curve was filed as active; the % refers to the signal ratio)
How it was run: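 ER-alpha-UAS-bla GripTite HEK293 line; 2% charcoal-stripped FBS overnight; plated, 4 hr 37C/5% CO2; cpd in DMSO + 17beta-estradiol, 18 hr 37C; LiveBLAzer B/G FRET substrate 2 hr RT; fluorescence intensity.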

[5] = qHTS assay to identify small molecule antagonists of the estrogen receptor alpha (ER-alpha) signaling pathway - cell viability counter screen (AID 743074; calls by dose curve;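 note: HEK293 cells carrying ER-alpha-UAS-bla reporter stimulated with 17beta-estradiol; nearly all actives have a fitted effect of over 45% in size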)
[6] = molecular target: Estrogen receptor (Homo sapiens) (UniProt P03372); assay: qHTS assay to identify small molecule agonists of the estrogen receptor alpha (ER-alpha) signaling pathway (AID 743075; calls by dose curve;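 note: HEK293 GripTite cells with ER-alpha and UAS-driven beta-lactamase reporter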)
[7] = molecular target: Estrogen receptor (Homo sapiens) (UniProt P03372); assay: qHTS assay to identify small molecule agonists of the estrogen receptor alpha (ER-alpha) signaling pathway using the BG1 cell line (AID 743079); note: nearly all actives have a fitted effect of over 20% in size
[8] = qHTS assay to identify small molecule antagonists of the estrogen receptor alpha (ER-alpha) signaling pathway using the BG1 cell line (AID 743080; calls by dose curve;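 note: BG1 cells stimulated with 17beta-estradiol alongside compound; series mostly up to about 70 µM; nearly all actives have a fitted effect of over 25% in size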)
How it was run: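 Luciferase inhibition measured with ONE-Glo after 30 min at RT in BG1Luc4E2 cells given test compounds and 17beta-estradiol for 21.5 h at 37 C; CellTiter-Fluor viability read in the same wells beforehand.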

[9] = qHTS assay to identify small molecule antagonists of the estrogen receptor alpha (ER-alpha) signaling pathway using the BG1 cell line - cell viability counter screen (AID 743081);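 note: compound given together with 17beta-estradiol as the ER stimulus; series mostly up to about 70 µM; nearly all actives have a fitted effect of over 45% in size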
Aromatase (Homo sapiens) = Aromatase (Homo sapiens) (UniProt P11511); assay: qHTS assay to identify aromatase inhibitors (AID 743083); note: series mostly up to about 70 µM; nearly all actives have a fitted effect of over 55% in size
[10] = qHTS assay to identify aromatase inhibitors - cell viability counter screen (AID 743084);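 note: cells stimulated with testosterone during compound exposure; nearly all actives have a fitted effect of over 55% in size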
[11] = molecular target: Aryl hydrocarbon receptor (Homo sapiens) (UniProt P35869); assay: qHTS assay to identify small molecule that activate the aryl hydrocarbon receptor (AhR) signaling pathway (AID 743085);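 note: HG2L7.5c1 human HepG2 liver cells with stably integrated DRE-driven firefly reporter; series mostly up to about 70 µM; nearly all actives have a fitted effect of over 15% in size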
How it was run: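 Luminescence (ONE-Glo) from a dioxin-responsive-element luciferase reporter in HG2L7.5c1 HepG2 cells after 24 hr compound exposure at 37C; viability measured by CellTiter-Fluor fluorescence beforehand.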

[12] = qHTS assay to identify small molecule that activate the aryl hydrocarbon receptor (AhR) signaling pathway - cell viability counter screen (AID 743086);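 note: HepG2 liver cells carrying the AhR DRE luciferase reporter; series mostly up to about 70 µM; nearly all actives have a fitted effect of over 45% in size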
How it was run: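 Cytotoxicity counter screen: CellTiter-Fluor signal (30 min, 37 C) in 4000 HepG2 cells/well carrying the DRE-luciferase reporter, following 24 h compound exposure at 37 C.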

[13] = molecular target: Peroxisome proliferator-activated receptor gamma (Homo sapiens) (UniProt P37231); assay: qHTS assay to identify small molecule agonists of the peroxisome proliferator-activated receptor gamma (PPARg) signaling pathway (AID 743094; active = well fitted activation curve with a large enough effect in the signal ratio in the repeat runs, not every such curve was filed as active; the % refers to the signal ratio)
How it was run: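 Quantitative HTS agonist mode: stable HEK293H line with UAS-beta-lactamase reporter under PPARg control, 17 h compound exposure at 37C, fluorescence after 1 h FRET substrate loading at room temperature.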

[14] = qHTS assay to identify small molecule antagonists of the peroxisome proliferator-activated receptor gamma (PPARg) signaling pathway - cell viability counter screen (AID 743194); note: nearly all actives have a fitted effect of over 55% in size
How it was run: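 Viability was measured as CellTiter-Glo luminescence in GeneBLAzer PPARg UAS-bla HEK293H cells. These cells had been exposed 17 h at 37 C to compounds together with rosiglitazone at 50 nM final, with the beta-lactamase readout taken in the same wells.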

[15] = qHTS assay for small molecule agonists of the antioxidant response element (ARE) signaling pathway (AID 743202; active = well fitted activation curve with a large enough effect in the signal ratio in the repeat runs, not every such curve was filed as active; the % refers to the signal ratio; note: potency is the fitted concentration of half-maximal effect)
How it was run: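 Quantitative high-throughput format in HepG2 cells bearing an integrated ARE-beta-lactamase reporter. Compound exposure lasted 16 h at 37 C, and fluorescence was read 2 h after adding LiveBLAzer B/G substrate at room temperature.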

[16] = qHTS assay for small molecule agonists of the antioxidant response element (ARE) signaling pathway - cell viability counter screen (AID 743203; calls by dose curve; note: nearly all actives have a fitted effect of over 55% in size)
How it was run: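 Seeded at 2,000 cells/well, ARE-bla HepG2 cells were incubated 5 hrs before compound addition. After 16 hrs of treatment at 37C with 5% CO2, CellTiter-Glo reagent was added and luminescence read 30 min later.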

[17] = qHTS assay for small molecule activators of the heat shock response signaling pathway - cell viability counter screen (AID 743209); note: nearly all actives have a fitted effect of over 50% in size
How it was run: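 First, HSE-bla HeLa cells were seeded at 1500 cells/well and kept overnight at 37 C. Next, compounds were pinned in and incubated 5 h. After the FRET substrate step, CellTiter-Glo was added and luminescence read 30 min later.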

[18] = qHTS assay for small molecule activators of the heat shock response signaling pathway (AID 743210; active = well fitted activation curve with a large enough effect in the signal ratio in the repeat runs, with a control signal flat, not every such curve was filed as active; the % refers to the signal ratio;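 note: HeLa cells with beta-lactamase reporter driven by heat shock elements; series mostly up to about 63 µM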)
How it was run: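 HeLa HSE-bla cells, overnight plating; cpd in DMSO 5 h, 37 C; LiveBLAzer B/G FRET substrate 2.5 h RT; fluorescence intensity read.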

[19] = molecular target: Peroxisome proliferator-activated receptor gamma (Homo sapiens) (UniProt P37231); assay: qHTS assay to identify small molecule antagonists of the peroxisome proliferator-activated receptor gamma (PPARg) signaling pathway (AID 743191; calls by dose curve; note: series mostly up to about 63 µM; nearly all actives have a fitted effect of over 30% in size)
How it was run: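 Beta-lactamase reporter under UAS control in HEK293H PPARg-bla cells; compound treatment 17 h at 37C. Read-out: fluorescence intensity after 1 h room-temperature incubation with LiveBLAzer B/G FRET substrate.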

Aryl hydrocarbon receptor (Homo sapiens), sequence (P35869 whole entry, looked up): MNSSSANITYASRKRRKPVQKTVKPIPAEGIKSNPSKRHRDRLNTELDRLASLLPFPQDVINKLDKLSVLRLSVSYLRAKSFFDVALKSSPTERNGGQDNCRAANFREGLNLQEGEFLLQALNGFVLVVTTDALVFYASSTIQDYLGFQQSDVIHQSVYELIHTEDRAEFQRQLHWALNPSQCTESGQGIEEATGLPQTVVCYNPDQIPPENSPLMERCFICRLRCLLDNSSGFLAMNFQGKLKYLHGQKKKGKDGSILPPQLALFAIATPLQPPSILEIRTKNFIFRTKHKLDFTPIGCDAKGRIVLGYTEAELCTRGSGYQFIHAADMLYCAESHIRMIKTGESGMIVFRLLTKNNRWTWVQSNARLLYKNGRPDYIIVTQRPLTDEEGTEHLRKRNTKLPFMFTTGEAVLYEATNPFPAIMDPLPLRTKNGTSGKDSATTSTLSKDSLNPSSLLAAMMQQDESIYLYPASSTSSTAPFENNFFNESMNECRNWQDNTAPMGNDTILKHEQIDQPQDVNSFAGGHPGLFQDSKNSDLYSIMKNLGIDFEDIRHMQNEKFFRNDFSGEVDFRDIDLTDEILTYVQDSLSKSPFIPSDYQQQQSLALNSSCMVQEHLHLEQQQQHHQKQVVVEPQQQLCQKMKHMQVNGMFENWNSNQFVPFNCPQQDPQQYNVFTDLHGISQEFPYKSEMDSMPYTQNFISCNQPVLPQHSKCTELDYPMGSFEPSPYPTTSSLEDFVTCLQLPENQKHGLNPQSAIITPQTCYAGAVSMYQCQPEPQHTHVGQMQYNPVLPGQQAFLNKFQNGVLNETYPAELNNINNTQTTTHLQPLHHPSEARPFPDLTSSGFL
Estrogen receptor (Homo sapiens), sequence (P03372 whole entry, looked up): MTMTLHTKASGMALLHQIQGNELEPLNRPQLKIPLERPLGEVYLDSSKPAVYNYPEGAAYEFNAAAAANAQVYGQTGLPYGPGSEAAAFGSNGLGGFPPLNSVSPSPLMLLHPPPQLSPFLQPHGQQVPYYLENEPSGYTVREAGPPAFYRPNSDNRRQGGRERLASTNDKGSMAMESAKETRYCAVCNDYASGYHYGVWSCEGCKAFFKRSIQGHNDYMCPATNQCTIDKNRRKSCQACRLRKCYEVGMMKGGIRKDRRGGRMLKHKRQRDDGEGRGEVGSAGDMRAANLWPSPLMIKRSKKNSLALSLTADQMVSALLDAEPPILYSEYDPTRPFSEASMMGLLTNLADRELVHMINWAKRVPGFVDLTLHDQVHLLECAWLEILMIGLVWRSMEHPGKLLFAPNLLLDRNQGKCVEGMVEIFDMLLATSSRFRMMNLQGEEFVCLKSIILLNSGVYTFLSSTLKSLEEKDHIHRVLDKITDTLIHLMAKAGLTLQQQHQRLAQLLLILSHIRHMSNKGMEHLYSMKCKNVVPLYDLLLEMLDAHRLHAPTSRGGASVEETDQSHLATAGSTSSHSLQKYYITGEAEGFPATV
Aromatase (Homo sapiens), sequence (P11511 whole entry, looked up): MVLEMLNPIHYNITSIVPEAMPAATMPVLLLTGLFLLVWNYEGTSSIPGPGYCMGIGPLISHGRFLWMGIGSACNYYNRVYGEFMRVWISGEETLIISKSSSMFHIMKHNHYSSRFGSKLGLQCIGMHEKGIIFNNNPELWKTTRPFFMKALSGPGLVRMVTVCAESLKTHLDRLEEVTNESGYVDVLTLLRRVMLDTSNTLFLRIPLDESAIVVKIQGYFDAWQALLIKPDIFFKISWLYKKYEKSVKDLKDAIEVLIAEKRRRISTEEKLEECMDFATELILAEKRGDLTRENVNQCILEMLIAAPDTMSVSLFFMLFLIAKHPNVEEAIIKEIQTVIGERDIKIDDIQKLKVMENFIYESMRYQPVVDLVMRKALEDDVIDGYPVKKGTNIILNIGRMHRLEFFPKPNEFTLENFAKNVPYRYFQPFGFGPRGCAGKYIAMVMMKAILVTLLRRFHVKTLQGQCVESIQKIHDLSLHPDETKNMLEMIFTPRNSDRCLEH
Peroxisome proliferator-activated receptor gamma (Homo sapiens), sequence (P37231 whole entry, looked up): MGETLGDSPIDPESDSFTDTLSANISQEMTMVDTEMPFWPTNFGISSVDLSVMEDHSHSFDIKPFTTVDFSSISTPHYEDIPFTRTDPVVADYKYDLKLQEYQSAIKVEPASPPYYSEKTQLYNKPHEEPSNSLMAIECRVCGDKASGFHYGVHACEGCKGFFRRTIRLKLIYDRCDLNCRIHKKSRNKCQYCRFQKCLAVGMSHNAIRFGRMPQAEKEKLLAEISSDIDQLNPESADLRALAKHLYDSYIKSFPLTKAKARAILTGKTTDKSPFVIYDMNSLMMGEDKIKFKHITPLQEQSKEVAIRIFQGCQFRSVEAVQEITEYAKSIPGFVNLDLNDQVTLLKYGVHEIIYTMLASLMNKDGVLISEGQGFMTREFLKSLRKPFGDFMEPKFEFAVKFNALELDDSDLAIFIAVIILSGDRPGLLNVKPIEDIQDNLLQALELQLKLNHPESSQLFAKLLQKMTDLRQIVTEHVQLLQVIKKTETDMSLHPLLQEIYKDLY

Row | Compound | Potency [1] | Potency [2] | outcome [3] | Potency [4] | outcome [5] | Potency [6] | Potency [7] | outcome [8] | Potency [9] | Potency (Aromatase (Homo sapiens)) | Potency [10] | Potency [11] | Potency [12] | outcome [13] | outcome [14] | Potency [15] | Potency [16] | outcome [17] | outcome [18] | outcome [19]
1 | O=C(O)c1ccc(S(=O)(=O)N(Cl)Cl)cc1 | inactive | inactive | inactive | inactive | inactive | inactive | inactive | inactive | inactive | inactive | inactive | inactive | inactive | inactive | inactive | 27.5 µM (active) and inactive | inactive | inactive | inactive | –
2 | CC(=O)CCC=C(C)C | inactive | inactive | inactive | inactive | inactive | inactive | inactive | inactive | inactive | inactive | inactive | inactive | inactive | inactive | inactive | inactive | inactive | inactive | inactive | inactive
3 | CC(=O)OCc1ccco1 | inactive | inactive | inactive | inactive | inactive | inactive | inactive | inactive | inactive | inactive | inactive | inactive | inactive | inactive | inactive | inactive | inactive | inactive | inactive | inactive
4 | CCCCCCC=O | inactive | inactive | inactive | inactive | inactive | inactive | inactive | inactive | inactive | inactive | inactive | inactive | inactive | inactive | inactive | inactive | inactive | inactive | inactive | –
